Measurements as given in PubChem BioAssay (Tox21).
Records with an inconclusive call do not appear. Entries that show only a call come without a potency. Active and inactive are the calls of the source. Unless noted, the call rests on the fitted dose curve; in most records, active means well fitted curve in the direction sought with a large enough effect in the repeat runs; inconclusive means weak or mixed curves; inactive means no such curve, though single readings can be large; an effect the other way counts as inactive or inconclusive.

Assays:
[1] = qHTS assay to identify aromatase inhibitors - cell viability counter screen (AID 743084);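 further: cells stimulated with testosterone during compound exposure; nearly all actives have a fitted effect of over 55% in size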; further: potency means the concentration at half of the fitted maximal effect
[2] = target: Peroxisome proliferator-activated receptor gamma (Homo sapiens) (UniProt P37231); assay: qHTS assay to identify small molecule agonists of the peroxisome proliferator-activated receptor gamma (PPARg) signaling pathway (AID 743094; active means well fitted activation curve with a large enough effect in the signal ratio in the repeat runs, not every such curve was filed as active; the % refers to the signal ratio)
In short: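 Beta-lactamase FRET fluorescence was the read-out after a 1 h room-temperature substrate step, following 17 h compound treatment at 37C of HEK293H cells expressing a UAS-driven bla reporter responsive to PPARg.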

[3] = target: Peroxisome proliferator-activated receptor gamma (Homo sapiens) (UniProt P37231); assay: qHTS assay to identify small molecule antagonists of the peroxisome proliferator-activated receptor gamma (PPARg) signaling pathway (AID 743191; calls by dose curve; further: series mostly up to about 63 µM; nearly all actives have a fitted effect of over 30% in size)
In short: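 GeneBLAzer PPARg UAS-bla HEK293H cells, 5 h post-plating, exposed to compounds 17 h at 37C. LiveBLAzer B/G FRET substrate added for 1 h at room temperature; beta-lactamase reporter read by fluorescence intensity.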

[4] = qHTS assay to identify small molecule antagonists of the peroxisome proliferator-activated receptor gamma (PPARg) signaling pathway - cell viability counter screen (AID 743194); further: nearly all actives have a fitted effect of over 55% in size; further: potency means the concentration at half of the fitted maximal effect
In short: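 Cytotoxicity counter screen in PPARg-bla HEK293H cells, same wells as reporter assay. Compounds plus 50 nM rosiglitazone (final) for 17 h at 37 C, then viability read by CellTiter-Glo luminescence.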

[5] = qHTS assay for small molecule agonists of the antioxidant response element (ARE) signaling pathway (AID 743202; active means well fitted activation curve with a large enough effect in the signal ratio in the repeat runs, not every such curve was filed as active; the % refers to the signal ratio; further: potency means the concentration at half of the fitted maximal effect)
In short: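 Agonist mode reporter screen: HepG2 cells with ARE-controlled beta-lactamase are incubated with test compounds for 16 h at 37 C, and beta-lactamase activity is measured as fluorescence of cleaved B/G FRET substrate.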

[6] = qHTS assay for small molecule agonists of the antioxidant response element (ARE) signaling pathway - cell viability counter screen (AID 743203; calls by dose curve; further: nearly all actives have a fitted effect of over 55% in size)
In short: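 HepG2 cells carrying ARE-driven beta-lactamase; 2,000 cells/well; 5 hrs plating; compound pinned from DMSO; 16 hrs 37C/5% CO2; CellTiter-Glo added; 30 min RT; luminescence.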

[7] = qHTS assay for small molecule activators of the heat shock response signaling pathway - cell viability counter screen (AID 743209); further: nearly all actives have a fitted effect of over 50% in size
In short: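 Luminescence from CellTiter-Glo, added after the beta-lactamase FRET read, gave the viability signal. Cells were HSE-bla HeLa treated with DMSO-dissolved compounds for 5 h at 37 C following overnight plating.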

[8] = qHTS assay for small molecule activators of the heat shock response signaling pathway (AID 743210; active means well fitted activation curve with a large enough effect in the signal ratio in the repeat runs, with a control signal flat, not every such curve was filed as active; the % refers to the signal ratio;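 further: HeLa cells with beta-lactamase reporter driven by heat shock elements; series mostly up to about 63 µM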)
In short: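 Quantitative high-throughput format using an engineered HeLa line in which heat shock response elements drive beta-lactamase; after 5 h with compound, cells received a B/G FRET substrate and fluorescence was read.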

[9] = qHTS assay to identify small molecule that activate the aryl hydrocarbon receptor (AhR) signaling pathway - cell viability counter screen (AID 743086);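 further: HepG2 liver cells carrying the AhR DRE luciferase reporter; series mostly up to about 70 µM; nearly all actives have a fitted effect of over 45% in size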
In short: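 HepG2-AhR-luc (HG2L7.5c1) cells, 4000/well, treated 24 h at 37 C with compound; viability measured as CellTiter-Fluor fluorescence after 30 min in the same wells as the luciferase read.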

[10] = target: Aryl hydrocarbon receptor (Homo sapiens) (UniProt P35869); assay: qHTS assay to identify small molecule that activate the aryl hydrocarbon receptor (AhR) signaling pathway (AID 743085);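 further: HG2L7.5c1 human HepG2 liver cells with stably integrated DRE-driven firefly reporter; series mostly up to about 70 µM; nearly all actives have a fitted effect of over 15% in size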
In short: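 HepG2 cells (HG2L7.5c1) stably carrying a firefly luciferase reporter driven by 20 dioxin responsive elements were exposed to compound for 24 h at 37C after a 5 h settling period; luminescence rise (ONE-Glo) indicated activation.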

Peroxisome proliferator-activated receptor gamma (Homo sapiens), sequence (P37231 whole entry, looked up): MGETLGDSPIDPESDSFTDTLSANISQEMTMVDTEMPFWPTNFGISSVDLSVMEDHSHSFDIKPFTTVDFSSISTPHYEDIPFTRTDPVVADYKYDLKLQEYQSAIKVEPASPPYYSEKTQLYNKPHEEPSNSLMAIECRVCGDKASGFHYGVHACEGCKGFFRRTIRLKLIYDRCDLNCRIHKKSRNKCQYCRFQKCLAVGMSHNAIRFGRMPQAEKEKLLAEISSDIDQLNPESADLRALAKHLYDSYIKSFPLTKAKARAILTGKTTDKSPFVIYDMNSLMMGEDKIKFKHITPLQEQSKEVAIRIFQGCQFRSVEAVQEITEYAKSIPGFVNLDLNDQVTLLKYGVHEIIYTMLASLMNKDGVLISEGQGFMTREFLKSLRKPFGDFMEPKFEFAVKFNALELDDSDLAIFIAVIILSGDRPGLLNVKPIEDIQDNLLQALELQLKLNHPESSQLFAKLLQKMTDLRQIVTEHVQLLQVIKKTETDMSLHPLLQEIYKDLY
Aryl hydrocarbon receptor (Homo sapiens), sequence (P35869 whole entry, looked up): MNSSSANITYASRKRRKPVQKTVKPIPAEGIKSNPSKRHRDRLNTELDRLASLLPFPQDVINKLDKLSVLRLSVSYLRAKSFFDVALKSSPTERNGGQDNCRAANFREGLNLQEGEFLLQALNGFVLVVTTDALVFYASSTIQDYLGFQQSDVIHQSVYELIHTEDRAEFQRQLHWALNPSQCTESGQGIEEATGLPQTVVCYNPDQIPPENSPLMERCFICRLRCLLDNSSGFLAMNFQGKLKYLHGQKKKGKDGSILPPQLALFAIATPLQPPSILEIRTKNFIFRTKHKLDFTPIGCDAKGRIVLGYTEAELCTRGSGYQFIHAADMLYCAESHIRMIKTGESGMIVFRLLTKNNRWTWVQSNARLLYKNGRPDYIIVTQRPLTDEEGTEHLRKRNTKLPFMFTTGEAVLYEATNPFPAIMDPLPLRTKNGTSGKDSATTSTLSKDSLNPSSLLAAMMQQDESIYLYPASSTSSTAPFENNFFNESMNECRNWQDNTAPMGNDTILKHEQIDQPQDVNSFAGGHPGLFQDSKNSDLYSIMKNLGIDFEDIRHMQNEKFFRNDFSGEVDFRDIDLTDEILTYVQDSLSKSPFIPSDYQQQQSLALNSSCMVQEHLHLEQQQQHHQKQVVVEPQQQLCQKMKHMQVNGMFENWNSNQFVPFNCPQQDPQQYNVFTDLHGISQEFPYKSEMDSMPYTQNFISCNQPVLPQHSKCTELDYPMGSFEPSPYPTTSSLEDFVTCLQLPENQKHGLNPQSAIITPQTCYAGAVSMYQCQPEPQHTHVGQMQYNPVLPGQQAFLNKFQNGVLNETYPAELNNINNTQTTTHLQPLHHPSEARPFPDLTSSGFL

SMILES	Potency [1]	outcome [2]	outcome [3]	Potency [4]	Potency [5]	outcome [6]	outcome [7]	outcome [8]	Potency [9]	Potency [10]
COC(=O)C1=C(C)NC(C)=C(C(=O)OCC(C)=O)C1c1ccccc1[N+](=O)[O-] (centres undefined)	26.6 µM (active)	inactive	inactive	inactive	inactive	inactive	inactive	inactive		
CC(C)CCCC(C)CCCC(C)CCCCC(C)CCCC(C)CCCC(C)C (centres undefined)	inactive			inactive	inactive	inactive	inactive	inactive	inactive	
Oc1ccc2c(c1)OC[C@@H](N1CCC(O)(c3ccc(F)cc3)CC1)[C@H]2O	inactive	inactive	inactive	inactive		inactive	inactive	inactive	inactive	
C[C@H](O)C(=O)Nc1c(I)c(C(=O)NC(CO)CO)c(I)c(C(=O)NC(CO)CO)c1I	inactive	inactive	inactive	inactive	inactive	inactive	inactive	inactive	inactive	
O=C(O)Cc1cc(I)c(Oc2cc(I)c(O)c(I)c2)c(I)c1	inactive			19.1 µM (active)					inactive	
C=C(C)[C@H]1CC=C(C)CC1	inactive			inactive	inactive	inactive	inactive		inactive	
C=C(C)C(=O)OCCC(C)OC(=O)C(=C)C (centres undefined)	inactive	inactive	inactive	inactive	inactive	inactive	inactive	inactive		
COC(=O)c1ccc(C(=O)OC)c(C(=O)OC)c1	inactive	inactive	inactive	inactive	inactive	inactive	inactive	inactive	inactive	
COc1cc(C)cc(O)c1	inactive	inactive				inactive	inactive	inactive	inactive	
CC(C)(C)OC(=O)N1C[C@@H](F)C[C@H]1C(=O)O	inactive	inactive	inactive	inactive	inactive	inactive		inactive	inactive	
CCn1cc(C(=O)O)c(=O)c2cc(F)c(N3CCN(C)CC3)cc21	inactive	inactive	inactive	inactive	inactive	inactive	inactive	inactive	inactive	
CC(C)COC(=O)C(C)C	inactive	inactive		inactive	inactive	inactive	inactive	inactive	inactive	
c1ccc(CCCc2ccccn2)cc1	inactive	inactive	inactive	inactive		inactive	inactive		inactive	
CCCCCCCCCCCCCCCCCC(=O)OCCCCCCCCCCCCCC(C)C	inactive	inactive	inactive	inactive	inactive	inactive	inactive			
CCN(CC)S(=O)(=O)c1ccc(C(=O)O)cc1	inactive	inactive		inactive	inactive	inactive		inactive	inactive	
NC(=O)c1ncn([C@@H]2O[C@H](CO)[C@@H](O)[C@H]2O)c1N	inactive	inactive	inactive	inactive	inactive	inactive	inactive	inactive	inactive	
Cc1ccc(N)cc1[N+](=O)[O-]	inactive		inactive	inactive	inactive	inactive	inactive	inactive	inactive	
N[C@@H](CS)C(=O)O	inactive	inactive		inactive	inactive	inactive	inactive		inactive	
CSc1nc(NC2CC2)nc(NC(C)(C)C)n1	inactive	inactive	inactive	inactive		inactive	inactive		inactive	
c1ccc(SCCSc2ccccc2)cc1	inactive	inactive		inactive	inactive	inactive	inactive		inactive	
CC(C)COC(=O)c1ccccc1O	inactive	inactive	inactive	inactive	inactive	inactive	inactive			
CCN1CCCC1CNC(=O)c1cc(S(N)(=O)=O)ccc1OC (centres undefined)	inactive	inactive	inactive	inactive	inactive	inactive	inactive	inactive		
CCOC(=O)Cn1c(=O)sc2cccc(Cl)c21	inactive	inactive	inactive	inactive		inactive		inactive	inactive	

SMILES	Potency [1]	outcome [2]	outcome [3]	Potency [4]	Potency [5]	outcome [6]	outcome [7]	outcome [8]	Potency [9]	Potency [10]
COc1cc(O)cc(O)c1	inactive	inactive	inactive	inactive		inactive			inactive	
CC1=CCC2C(C1)C2(C)C (centres undefined)	inactive	inactive		inactive		inactive	inactive		inactive	
CC(=O)O[C@H](CC(=O)[O-])C[N+](C)(C)C	inactive	inactive	inactive	inactive		inactive	inactive	inactive	inactive	
O=S(=O)(O)c1ccccc1O	inactive	inactive	inactive	inactive		inactive	inactive	inactive	inactive	
[O-][N+](=Nc1ccccc1)c1ccccc1	inactive	inactive		inactive	6.86 µM (active)	inactive	inactive	inactive	inactive	
CC(C)(C)N(CCO)CCO	inactive	inactive	inactive	inactive	inactive	inactive	inactive	inactive	inactive	
CC1=CC(C)C(C=O)C(C)C1 (centres undefined)	inactive	inactive	inactive	inactive	inactive	inactive	inactive	inactive	inactive	
N#CCc1ccccc1[N+](=O)[O-]	inactive	inactive	inactive	inactive	inactive	inactive	inactive	inactive		
CN(C)N=Nc1ccccc1				inactive	inactive	inactive	inactive	inactive	inactive	
CC(C)CCCCCCN		inactive	inactive	inactive	inactive	inactive	inactive	inactive	inactive	inactive
CC(C)CCCC(C)NCCC(C)C (centres undefined)			inactive	inactive		inactive	inactive	inactive		
C=C(C)C1CC=C(C)C(O)C1 (centres undefined)	inactive	inactive		inactive	inactive	inactive				
O=C(O)C1CCC1			inactive	inactive	inactive	inactive	inactive	inactive		
O=C(CCOCCOCCOCCOCCC(=O)Nc1c(I)cc(I)c(C(=O)O)c1I)Nc1c(I)cc(I)c(C(=O)O)c1I				inactive	inactive	inactive		inactive		
CCCC(=O)O[C@]1(C(=O)CCl)[C@@H](C)C[C@H]2[C@@H]3CCC4=CC(=O)C=C[C@]4(C)[C@@]3(F)C(=O)C[C@@]21C	inactive	inactive		inactive		inactive		inactive		
C=CCOCC(O)CS(=O)(=O)O (centres undefined)	inactive	inactive		inactive	inactive	inactive	inactive	inactive		
CCn1c(=O)c2c(nc(/C=C/c3ccc(OC)c(OC)c3)n2C)n(CC)c1=O				inactive	inactive	inactive	inactive	inactive		
C/C=C1\C(=O)C[C@H]2[C@@H]3CCC4=CC(=O)CC[C@]4(C)[C@H]3CC[C@]12C	inactive			inactive		inactive	inactive	inactive		
CC(C)[N+](C)(C)CC(O)COc1cccc2ccccc12 (centres undefined)	inactive	inactive	inactive	inactive		inactive	inactive	inactive		
Cc1ccccc1C(=O)O		inactive	inactive	inactive	inactive	inactive			inactive	inactive
CCCCCCCCCCCCI				inactive	inactive	inactive		inactive	inactive	
CN(C)C(=O)C(CCN1CCC(O)(c2ccc(Cl)cc2)CC1)(c1ccccc1)c1ccccc1							inactive	inactive		inactive
N#CC1(O)CCCCC1	inactive	inactive	inactive		inactive	inactive		inactive		

SMILES	Potency [1]	outcome [2]	outcome [3]	Potency [4]	Potency [5]	outcome [6]	outcome [7]	outcome [8]	Potency [9]	Potency [10]
N#CCN(CC#N)CCN(CC#N)CC#N				inactive	inactive	inactive	inactive	inactive	inactive	
CC(O)CN(CCCN(C)C)CCCN(C)C (centres undefined)					inactive		inactive	inactive	inactive	
CCCCC=O				inactive	inactive	inactive		inactive	inactive	
Cc1c(F)cc2c(=O)c(C(=O)O)cn3c2c1CCC3C (centres undefined)					inactive	inactive	inactive	inactive		
COc1ccc2cc(C=O)ccc2c1				inactive	inactive	inactive	inactive	inactive		
NC(=O)CCCCC1CCSS1 (centres undefined)		inactive	inactive	inactive		inactive	inactive	inactive	inactive	inactive
O=C(O)CCNC(=O)c1ccc(N=Nc2ccc(O)c(C(=O)O)c2)cc1		inactive	inactive	inactive	inactive	inactive	inactive			
CCN1CCCC(OC(=O)C(c2ccccc2)c2ccccc2)C1 (centres undefined)		inactive	inactive	inactive	inactive	inactive	inactive	inactive	inactive	inactive
CCCOc1ccccc1-c1nc2n[nH]nc2c(=O)[nH]1	inactive	inactive		inactive	inactive	inactive		inactive		
O=C1CC2(CCCC2)CC(=O)N1			inactive	inactive	inactive	inactive	inactive	inactive		
CNC(=O)c1c(I)c(NC(=O)CCCCC(=O)Nc2c(I)c(C(=O)O)c(I)c(C(=O)NC)c2I)c(I)c(C(=O)O)c1I			inactive	inactive	inactive	inactive	inactive			
CC1(C)OC(=O)Nc2ccc(Br)cc21				inactive	inactive	inactive				
O=c1[nH]c(=O)n([C@H]2O[C@H](CO)[C@@H](O)[C@@H]2O)cc1/C=C\Br					inactive	inactive				
O=S(=O)(c1cccc2cnccc12)N1CCCNCC1	inactive		inactive	inactive		inactive	inactive	inactive		
CC(C)(C)C(=O)/C=C/c1ccc(Cl)cc1		inactive		inactive		inactive			inactive	
CCCCCCCCCCCCCCC				inactive	inactive	inactive	inactive	inactive	inactive	
Nc1ncnc2c1ncn2Cc1c(F)cccc1Cl			inactive	inactive	inactive	inactive	inactive	inactive		
CCN1CCN(c2cc3c(cc2F)c(=O)c(C(=O)O)cn3C2CC2)CC1		inactive	inactive	inactive	inactive	inactive	inactive	inactive	inactive	inactive
CCCCCCCCC=O					inactive	inactive	inactive	inactive	inactive	
CCCCCCCCCCCCCCCCCCOCC(O)CO (centres undefined)	inactive	inactive		inactive	inactive	inactive		inactive		
COc1cccc(Br)c1	inactive	inactive		inactive	inactive	inactive	inactive	inactive		
CCCCC1CCCCC(=O)O1 (centres undefined)	inactive		inactive	inactive		inactive	inactive			
O=c1[nH]c2ccccc2c(=O)n1CCCl				inactive		inactive	inactive	inactive		
